# Reference: PubChem BioAssay (NCATS)
# Inconclusive results are not listed. Unmarked numbers belong to inactive results. Active and inactive are the calls of the source. Calls follow the shape of the dose curve; as a rule, active = well fitted activation curve with a large enough effect; inconclusive = small, poorly fitted or top-dose-only effect; inactive = no such curve, though single readings can be large or run the other way.
# Biological target: Rap guanine nucleotide exchange factor 4 (Homo sapiens) (UniProt Q8WZA2)
# Sequence (Q8WZA2 whole entry, looked up): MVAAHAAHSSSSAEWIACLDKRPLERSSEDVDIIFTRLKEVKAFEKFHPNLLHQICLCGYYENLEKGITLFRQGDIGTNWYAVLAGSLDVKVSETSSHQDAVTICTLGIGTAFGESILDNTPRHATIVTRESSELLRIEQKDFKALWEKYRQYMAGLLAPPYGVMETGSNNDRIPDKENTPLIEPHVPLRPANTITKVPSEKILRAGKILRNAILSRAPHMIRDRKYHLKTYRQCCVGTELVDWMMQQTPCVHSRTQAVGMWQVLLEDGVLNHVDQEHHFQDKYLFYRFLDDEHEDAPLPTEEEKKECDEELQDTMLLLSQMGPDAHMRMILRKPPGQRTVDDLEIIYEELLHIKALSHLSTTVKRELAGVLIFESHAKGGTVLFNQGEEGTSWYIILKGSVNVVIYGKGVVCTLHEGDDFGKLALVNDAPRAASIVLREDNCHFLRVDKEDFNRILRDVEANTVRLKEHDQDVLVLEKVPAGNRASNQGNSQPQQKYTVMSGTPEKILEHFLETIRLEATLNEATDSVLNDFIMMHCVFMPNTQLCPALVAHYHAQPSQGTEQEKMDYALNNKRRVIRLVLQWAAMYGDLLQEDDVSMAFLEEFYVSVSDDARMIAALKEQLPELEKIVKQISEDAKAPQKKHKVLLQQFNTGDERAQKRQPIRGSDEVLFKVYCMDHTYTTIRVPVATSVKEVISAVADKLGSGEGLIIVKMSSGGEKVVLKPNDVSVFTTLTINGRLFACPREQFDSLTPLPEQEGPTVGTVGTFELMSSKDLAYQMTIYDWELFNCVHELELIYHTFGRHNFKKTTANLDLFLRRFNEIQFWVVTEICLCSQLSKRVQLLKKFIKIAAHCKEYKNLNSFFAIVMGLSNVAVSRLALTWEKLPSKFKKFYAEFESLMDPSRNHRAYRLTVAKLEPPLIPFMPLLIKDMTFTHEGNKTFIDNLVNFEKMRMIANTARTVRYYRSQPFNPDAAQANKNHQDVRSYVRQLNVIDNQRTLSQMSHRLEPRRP
# Test: Confirmatory qHTS for agonist of cAMP-regulated guanine nucleotide exchange factor 4 (EPAC2) (AID 1645884);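 also: nucleotide exchange releases bodipy-GDP from Rap1 and this lowers its fluorescence; nearly all actives have a fitted effect of over 65% in size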
# Details: EPAC2 GEF activity, Rap1B-BODIPY-GDP fluorescence; series mostly up to 154 µM; activation: at the top concentration
# % is scaled to controls: 0 for no effect and ±100 for the full control effect; potency is read from the fitted curve at half-maximal effect.
SMILES,activation,Potency
CCCCC(=O)N(c1ccc(C(=O)O)cc1)c1nc(-c2ccc(Cl)cc2)c(CC)s1,"5.89% [at 17.1 µM, percent relative to cAMP agonist control]",
COc1ccc(N2CCN(C(=O)CCc3ccccc3OC)CC2)cc1,3.33%,
COc1c(-c2ccccc2)oc2c(ccc3occc32)c1=O,11.4%,
CC(C)(C)[C@H](N)C(=O)N[C@H]1CCC2C3CC=C4C[C@@H](O)CC[C@]4(C)C3CC[C@@]21C (stereo partly specified),"3.5% [at 17.1 µM, percent relative to cAMP agonist control]",
CC(C)CNC(=O)c1c(-c2ccccc2)c(-c2ccccc2)nn(C)c1=O,"-8.24% [at 83.8 µM, percent relative to cAMP agonist control]",
C/C(=N\N1C(=O)c2ccccc2NC1c1ccco1)c1ccccc1O (stereo unspecified),17%,
CC(OC(=O)CCN1C(=O)C2CC=CCC2C1=O)C(=O)Nc1cccc(C#N)c1 (stereo unspecified),"3.57% [at 17.1 µM, percent relative to cAMP agonist control]",
CN(C)C(=S)Oc1ccccc1-c1ccccc1OC(=S)N(C)C,11.3%,
Cc1ccccc1OCCC(=O)OCC(=O)N1CCN(S(=O)(=O)c2ccc(Cl)cc2)CC1,"7.52% [at 17.1 µM, percent relative to cAMP agonist control]",
COc1cccc2c(N/N=C/c3ccco3)cc(C)nc12,14.4%,
O=c1oc2cc(O)ccc2cc1-c1nc2ccccc2o1,,112 µM (active)
CCOc1ccc(CCNc2ncnc3onc(-c4ccc(Cl)cc4)c23)cc1OCC,"-31.9% [at 83.8 µM, percent relative to cAMP agonist control]",
O=C1NC(=O)C2(N1)C(=O)c1cccc3cccc2c13 (stereo unspecified),,100 µM (active)
COC1=CC(=O)c2c(ccc3ncnc(N)c23)C1=O,-11.1%,
Nc1ccc(-c2c3ccc(=O)cc-3oc3cc(O)ccc23)c(C(=O)O)c1,,100 µM (active)
O=C(N/N=C/c1c(O)n(-c2ccccc2Cl)c(=O)c2ccccc12)c1cccnc1,9.14%,
CCCCN(C(=O)CSCC(=O)Nc1ccc(C)cc1)c1c(N)n(CCCC)c(=O)[nH]c1=O,"4% [at 17.1 µM, percent relative to cAMP agonist control]",
CCN(CC)c1ccc2oc(=O)c(C)nc2c1,,100 µM (active)

SMILES,activation,Potency
COc1cc2c(cc1OC)-c1cc(NC3CCCCC3)nc(=O)n1CC2,"-2.19% [at 17.1 µM, percent relative to cAMP agonist control]",
CN(CCc1ccccn1)C(=O)Nc1ccc(F)cc1,3.39%,
OC1C2CN3CCN(C2)CC1(Cc1ccccc1)C3 (stereo unspecified),"3.83% [at 17.1 µM, percent relative to cAMP agonist control]",
COc1ccccc1C(=O)NC(CCSC)C(=O)NCc1ccccn1 (stereo unspecified),"-0.555% [at 17.1 µM, percent relative to cAMP agonist control]",
O=c1c2ccccc2oc2ccc(Oc3ccccc3)cc12,13.4%,
COc1cccc(C(=O)N(Cc2cc3ccc(C)cc3nc2N(C)C)C2CC2)c1OC,24.6%,
COc1ccc(-c2nc3n(c(=O)c2C#N)CCS3)cc1,"4.85% [at 17.1 µM, percent relative to cAMP agonist control]",
CN(Cc1ccccc1)S(=O)(=O)c1ccc(Cl)c(C(=O)NCc2ccncc2)c1,-3.05%,
COc1ccc(-c2nn(-c3ccccc3)cc2/C=N/n2cnnc2)cc1OC,17.9%,
COC(=O)c1ccc(/C=C2\CCn3c2nc2cc(C(=O)O)ccc2c3=O)cc1,-6.61%,
CC(/C=C1\SC(=S)N(C(C(=O)O)C(C)C)C1=O)=C\c1ccccc1 (stereo unspecified),-11.3%,
Nc1ccn(C2C=CC(CO)O2)c(=O)n1 (stereo unspecified),0%,
CC1CC1C(=O)OCC(=O)NNC(=O)COc1ccc(Br)cc1 (stereo unspecified),"2.41% [at 17.1 µM, percent relative to cAMP agonist control]",
CCN(CC)c1ccc2cc(-c3nnc(Nc4ccc(C)cc4)s3)c(=O)oc2c1,,35.5 µM (active)
CC(=O)N(/N=C1/C(=O)Nc2ccccc21)c1ccccc1,-197%,
Cc1ccc(NC(=O)C2CCCN2S(=O)(=O)c2cccc3nsnc23)c(Br)c1 (stereo unspecified),"0.21% [at 83.8 µM, percent relative to cAMP agonist control]",
Cc1ccc(C)c(N2CCN(C(=O)CCc3nc(-c4ccc(Cl)cc4)no3)CC2)c1,-2.07%,
Cc1cccc(Cn2cc(SCC(=O)Nc3nccs3)c3ccccc32)c1,-6.27%,
